# Changes are numbered by the printed parent chain.
# Tests used:
# [1] = molecular target: T1, SALL4 ZFC4 R900W (HT-SELEX) (Mus musculus, UniProt Q8BX22 870-940, R900W); experiment: HT-SELEX; high values mean tight binding; conditions: protein: recombinant; vector His6-GST; dsDNA, one strand shown
# T1 sequence: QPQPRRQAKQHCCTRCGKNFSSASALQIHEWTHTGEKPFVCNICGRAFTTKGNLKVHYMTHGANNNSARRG
# Outline: (§1)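 Purified recombinant mouse SALL4 zinc finger cluster 4 (residues 870–940, 1 µg) and library DNA (1.5 µg first cycle, 200 ng later) were incubated for 10 min at room temperature in 100 µl of 10 mM Tris–HCl pH 7.5, 50 mM NaCl, poly(dI-dC) and DTT. After Ni2+ bead capture and up to 6 triplicate cycles of selection, DNA was MiSeq-sequenced and scanned for 6-mers. Binding signal is the fold change in each canonical k-mer's read fraction relative to the initial random library.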
# [2] = molecular target: T2, SALL4 ZFC4 G921D (HT-SELEX) (Mus musculus, UniProt Q8BX22 870-940, G921D); experiment: HT-SELEX; high values mean tight binding; conditions: protein: recombinant; vector His6-GST; dsDNA, one strand shown
# T2 sequence: T1 sequence with W31R, G52D
# Outline: as §1
Sequence,binding signal [1] [fold-change vs cycle 0],binding signal [2] [fold-change vs cycle 0]
TCGGCA,0.208 ± 0.0109,0.351 ± 0.0637
CGGACC,0.198 ± 0.0105,0.315 ± 0.0637
GGCGGA,0.12 ± 0.0101,0.238 ± 0.0604
AGCGCT,0.189 ± 0.0213,0.343 ± 0.109
CACGCA,0.282 ± 0.00613,0.422 ± 0.056
CCTCCG,0.252 ± 0.0142,0.367 ± 0.0686
GCCAAC,0.279 ± 0.0168,0.415 ± 0.0905
CCCACC,0.282 ± 0.00918,0.397 ± 0.0572
AGGGCG,0.146 ± 0.011,0.26 ± 0.0708
GAACTA,1.48 ± 0.0646,1.37 ± 0.112
CGCCCG,0.0459 ± 0.011,0.128 ± 0.0586
GGCAGA,0.306 ± 0.0166,0.438 ± 0.0703
GCGTCA,0.266 ± 0.00412,0.39 ± 0.0541
AGGCCG,0.104 ± 0.0123,0.216 ± 0.0702
CGGGTC,0.212 ± 0.0149,0.342 ± 0.0694
CGCTGC,0.0919 ± 0.0151,0.201 ± 0.0834
CCAGGC,0.174 ± 0.0159,0.302 ± 0.0679
GCGCAC,0.0689 ± 0.0069,0.167 ± 0.0842
CACGCC,0.137 ± 0.0218,0.251 ± 0.0597

Sequence,binding signal [1] [fold-change vs cycle 0],binding signal [2] [fold-change vs cycle 0]
ATGCCC,0.331 ± 0.00967,0.475 ± 0.0568
GCCCAC,0.151 ± 0.00605,0.271 ± 0.0717
CAGGCC,0.16 ± 0.0134,0.277 ± 0.0643
AGGCCC,0.169 ± 0.00192,0.296 ± 0.0789
GATGGC,0.36 ± 0.0133,0.489 ± 0.0668
GGGCCA,0.129 ± 0.0234,0.254 ± 0.0851
CAGCGC,0.0744 ± 0.00642,0.177 ± 0.0788
CTTCGC,0.34 ± 0.0357,0.455 ± 0.0772
TCGCGA,0.248 ± 0.0259,0.374 ± 0.0699
ATACGA,1.27 ± 0.0333,1.26 ± 0.0263
GGGGCA,0.178 ± 0.00946,0.291 ± 0.0681
AGCGGA,0.313 ± 0.018,0.432 ± 0.054
GCTGGA,0.37 ± 0.0454,0.484 ± 0.0925
ACGCGT,0.28 ± 0.0448,0.366 ± 0.0637
AGCCAC,0.315 ± 0.0294,0.473 ± 0.0855
CTGGGC,0.152 ± 0.021,0.273 ± 0.0783
AGAGCC,0.335 ± 0.0199,0.505 ± 0.0782
GTCGAC,0.301 ± 0.0134,0.452 ± 0.0612
CGACCC,0.172 ± 0.00839,0.317 ± 0.0852

# From paper PMC9838217, “Structure of SALL4 zinc finger domain reveals link between AT-rich DNA binding and Okihiro syndrome”
